Screening data: PubChem, Small Molecule Screening Facility, UW Madison
Shown is part of a subset that was picked to be rich in hits.
RMI-FANCM inh = disruptors of RMI1/RMI2 association with MM2 peptide – biochemical, fluorescence polarization, human, primary screen. hit rate 0.58% among 70,000. RMI core complex with F-MM2 peptide; hits give low values. AID 1159607, 2016. FP signal (polarization) at 33 µM. RMI core complex (RMI1/RMI2) binding to FANCM MM2 peptide, human; in the data active = FP signal below about 40
Each line names hits and unclear results; the compound was inactive in the other large screens; ! = not confirmed by another sample.

Cc1cc(NC(=O)c2cc(Cl)sc2Cl)n(-c2nc3ccccc3s2)n1	none
Cc1[nH]c2ccccc2c1C(Nc1ccccc1F)c1ccccn1 (centres undefined)	none
CC(C)=CCSc1nnc2c(n1)[nH]c1ccccc12	none
O=C1/C(=C/c2ccc(Cl)cc2)Oc2cc(O)ccc21	none
COc1cc(/C=C\C(=O)NCc2ccc3[nH]c4c(c3c2)CCCC4)cc(OC)c1OC	none
CCNc1nc(SCc2ccc([N+](=O)[O-])cc2)nc2sc3c(c12)CCN(C)C3	RMI-FANCM inh -31
CCOC(=O)c1scc(-c2ccc(C)cc2)c1S(=O)(=O)Nc1ccc(OC)cc1	none
O=C(O)c1ncccc1Br	none
CN1CCc2c(sc3nc(NC(=O)c4ccc(OC(F)(F)F)cc4)sc(=O)c23)C1	none
C[C@]12CCC3c4ccc(OC(=O)CCC(=O)O)cc4CCC3C1CCC2=O (some centres undefined)	none
Cc1oc(-c2ccc(Cl)cc2[N+](=O)[O-])cc1C(=O)Nc1ccc(S(N)(=O)=O)cc1	RMI-FANCM inh 13
NC(=O)C1Cc2ccccc2N1C(=O)CCCN1C(=O)c2ccccc2C1=O (centres undefined)	none
O=C1c2c(O)cccc2Cc2cccc(O)c21	RMI-FANCM inh -5
N=C(N)c1ccc(N)cc1	none
Cc1ccc(Cl)c2sc(N3CCN(C(=O)C4COc5ccccc5O4)CC3)nc12 (centres undefined)	none
Cc1cccc(NC(=O)NCCCn2nc(-c3ccncc3)ccc2=O)c1	none
N=C(N)c1ccc(OCCCCCOc2ccc(C(=N)N)cc2)cc1	RMI-FANCM inh -2!
NC(=O)C1CCN(C(=O)CCc2nc3sc4c(c3c(=O)[nH]2)CCCCC4)CC1	none
COc1cccc2cc(C(=O)Nc3nnc(-c4cc(C)nn4C)o3)oc12	none
O=S(=O)(c1cccs1)N1CCC(c2nc(-c3ccccc3F)no2)CC1	none
CCn1c(SCC(=O)c2ccc(OC)cc2)nc2c([nH]c3ccccc32)c1=O	none
CC1(C)CCC[C@@]2(C)C1CC[C@@]1(C)OCC[C@@H]12 (some centres undefined)	none
Cc1nc(-n2nc(-c3ccco3)cc2NC(=O)Cc2ccc(F)cc2)[nH]c(=O)c1C	none
COc1ccc(S(=O)(=O)NCc2ccco2)c(C)c1C	none
CCc1cc(=O)[nH]c(-n2nc(C)cc2N)n1	none
Cc1cc(O)c2c(c1)C(=O)c1cccc(O)c1C2=O	none
O=C1OC(=O)c2c(Oc3ccccc3)cc3c4c(c(Oc5ccccc5)cc1c24)C(=O)OC3=O	RMI-FANCM inh 30
Cc1nc2ccccc2nc1C	none
O=[N+]([O-])c1cccc(-c2nnc3c4cnn(-c5ccc(F)cc5)c4ncn23)c1	none
COC(=O)c1ccc(COc2coc(CSc3nncn3C)cc2=O)o1	none
COc1ccccc1CNC(=O)Nc1c[nH]c2ccccc12	none
NC(=NC(=S)Nc1ccccc1)N1CCOCC1	none
CN(C)c1ccc(-c2nc3ccccc3c(=O)[nH]2)c(Cl)c1	none
CCOC(=O)OCCN1C(=O)c2cccc3c(Br)ccc(c23)C1=O	none
COc1ccc(CCC(=O)NCC(c2ccsc2)N2CCOCC2)cc1 (centres undefined)	none
Cc1nc(-n2nc(-c3ccco3)cc2NC(=O)c2cc3ccccc3o2)[nH]c(=O)c1C	RMI-FANCM inh 23
COc1cccc2c1C(=O)c1c(O)c3c(c(O)c1C2=O)C[C@@](O)(C(=O)CO)C[C@@H]3O[C@H]1C[C@H](N)[C@@H](O)[C@H](C)O1	RMI-FANCM inh -10
O=[N+]([O-])c1ccc(-c2nn(-c3ccccc3)cc2/C=N/n2c(-c3cccs3)n[nH]c2=S)cc1	RMI-FANCM inh 12
O=[N+]([O-])c1cnc(Sc2nnc(-c3ccc(Cl)cc3)o2)s1	none
Cc1nc2ccccc2c(=O)n1-c1cccc(NC(=O)CC(C)(C)C)c1	none
Cc1nc2ccc3nc(NC(=O)CSc4ccc(F)cc4)sc3c2s1	none
COc1cccc(Cn2c(SCC(=O)NCCc3ccccc3)nc3c(oc4ccccc43)c2=O)c1	none
Cc1ccc(NC(=O)NCCS(=O)(=O)c2c(C)n(Cc3ccccc3)c3ccccc23)cc1C	RMI-FANCM inh 31
O=C(NCc1ccc2c(c1)OCO2)C(=O)NCC1OCCN1S(=O)(=O)c1cccs1 (centres undefined)	none
Cc1nc(-n2nc(-c3ccco3)cc2NC(=O)COc2ccccc2F)[nH]c(=O)c1C	none
NC(=O)CNC(=O)c1n[nH]c2ccccc12	none
S=c1[nH]nc2ccccn12	none
Cn1c(/C=C(\C#N)c2nc3ccccc3s2)ccc1-c1cccc(Cl)c1	RMI-FANCM inh 15
COc1ccccc1N=Cc1ccccc1OC(=O)c1ccccc1Br	none
CS(=O)(=O)c1ccc(CC(=O)Nc2ccc(-c3nc4ccccc4s3)cc2)cc1	none
CCNc1nc(SCC(=O)NC(=O)NCc2ccccc2)nc2sc3c(c12)CCN(C)C3	none
Cn1c(SCC(=O)NCCc2ccccc2)nc2c(-c3ccccc3)c[nH]c2c1=O	none
COc1ccc(C(=O)Nc2nc(-c3ccc(Cl)cc3Cl)cs2)cc1OC	none
COc1ccccc1-c1cnn2c(N3CCN(Cc4ccccc4)CC3)cc(C)nc12	none
CC(=O)Nc1ccc(NC(=O)C(=O)NCC2CCN(Cc3ccccc3)CC2)cc1	none
CC(C)CNC(=O)Nc1c[nH]c2ccccc12	none
CC1=C(C)CC2C(=O)N(c3ccc(O)cc3)C(=O)C2C1 (centres undefined)	none
C/C(=N\NC(=O)CCCC(=O)O)c1c(-c2ccccc2)c2cc(Cl)ccc2[nH]c1=O	none
O=C(O)c1nc2nccnc2cc1Br	RMI-FANCM inh 17
Cc1cc(=O)[nH]c(-n2nc(C)c(CCC(=O)O)c2C)n1	none
CC(O)=c1c(=O)nc2ccc(Cl)c3c2=c1c1ccccc1c3=O	RMI-FANCM inh -21
CC(=O)OC[C@H]1O[C@@H](OCc2ccccc2)[C@H](OC(C)=O)[C@@H](OC(C)=O)[C@@H]1OC(C)=O	none
COc1ccc2nc(-c3ccc(Cl)c(NC(=O)c4ccccc4C)c3)cn2n1	RMI-FANCM inh 33
O=C(Nc1c(F)cccc1F)N1CCn2cccc2C1c1cccnc1 (centres undefined)	none
Cc1cc(C(=O)Nc2ccc(-c3nc4ccccc4s3)c(O)c2)nn1C	none
Fc1ccc(-c2noc(-c3ccc4c(c3)CCO4)n2)cc1	none
COc1cc(/C=C/C(=O)Nc2c(C(=O)Nc3ccc(C)c(C)c3)oc3ccccc23)cc(OC)c1OC	none
CC1(C)C2CC[C@]3(C)C(C(=O)C=C4[C@H]5C[C@@](C)(C(=O)O)CC[C@]5(C)CC[C@]43C)[C@@]2(C)CC[C@@H]1O (some centres undefined)	none
O=C(Oc1c(CN2CCOCC2)cc(Cl)c2cccnc12)c1cccc([N+](=O)[O-])c1	none
CCOc1ccc(NC(=O)c2sccc2S(=O)(=O)N(C)c2ccc(CC)cc2)cc1	none
O=C(Nc1scc2c(C(=O)O)nn(-c3ccc(C(F)(F)F)cc3)c(=O)c12)c1c(F)cccc1Cl	none
COC1=CC(=O)C(C)=CC1=O	none
CCc1ccc(/C=C2\SC(=S)N(CCCC(=O)NNC(=O)c3cccnc3)C2=O)cc1	none
O=C(Nc1ccc(F)c(Cl)c1)C1CCN(c2ccc(-c3ccco3)nn2)CC1	none
